# Experimental data reported in PubChem BioAssay AID686979 (National Center for Advancing Translational Sciences (NCATS), 2013).
# In all, about 420,000 compounds went through this assay and about 50,000 (12%) were called active. About 26% were inconclusive and are not listed. The entries come from a sample that favours actives as a whole. A number with no mark means an inactive call. Calls follow the shape of the dose curve; as a rule, active = well fitted inhibition curve with a large enough effect; inconclusive = small, poorly fitted or top-dose-only effect; inactive = flat fitted curve, though single readings scatter.
# Assay: qHTS for Inhibitors of human tyrosyl-DNA phosphodiesterase 1 (TDP1): qHTS in cells in presence of CPT; also: nearly all actives have a fitted effect of over 55% in size
# Details: chicken DT40 Tdp1-/-;hTDP1 cells + 20 nM CPT, ATP luminescence, 48 h; series mostly up to 46.2 µM; activity change, negative = growth inhibition: at the top concentration
# In short: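 Cell growth measured by CellTiter-Glo luminescence after a minimum 48 h, 37 C compound exposure with 20 nM CPT in Tdp1-knockout DT40 cells stably expressing hTDP1, seeded 400/well; qHTS titration format.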
# % is scaled to controls: 0 for no effect and ±100 for the full control effect; potency is read from the fitted curve at half-maximal effect.
Compound,"activity change, negative = growth inhibition",Potency
COC(=O)[C@@H](Cc1ccccc1)NC(=O)NCCc1ccccc1,0.102%,
Cc1[nH]c2ccccc2c1C(=O)CN1CC(C)CC(C)C1 (centres undefined),,11.6 µM (active)
COc1ccc(S(=O)(=O)Nc2ccc(S(=O)(=O)N3CCCCC3)cc2)cc1OC,1.55%,
COC(OC)c1ccnc(SCc2ccccc2Cl)n1,13.7%,
CCCCc1ccc(S(=O)(=O)NC(=O)C2(C)CCN2C(=O)c2c(C)noc2C)cc1 (centres undefined),-16.1%,
COc1ccc(S(=O)(=O)NCc2ccc(C(=O)N(C)Cc3ccco3)cc2)cc1,-26.5%,
CNC(=O)c1ccc(CN(C)C(=O)c2cc(C3CC3)nc3c2cnn3C(C)C)cc1,-22.5%,
COc1ccc(/C=N/NC(=O)c2ccc(Cl)cc2)cc1COC(C)=O,-3.77%,
COc1ccc(CCC(=O)Nc2ccc(Cl)c(S(=O)(=O)N3CCOCC3)c2)cc1OC,,23.1 µM (active)
CN1CCCCCC1C(=O)NCCN1Cc2ccccc2OC(c2ccsc2)C1 (centres undefined),11.9% [at 9.04 µM],
C/C(CCc1ccccc1)=N\NC(=O)c1ccc(CN2CCOCC2)cc1,-2.29%,
CC(=O)Nc1ccc(NC(=O)COC(=O)c2ccccc2C(=O)c2ccccc2)cc1,-29.4%,
CC1CN(C(=O)COC(=O)c2cccc(NS(=O)(=O)c3ccccc3)c2)CC(C)O1 (centres undefined),-2.2%,
COc1ccc(S(=O)(=O)Nc2ccc(O)c(Sc3nc4ccccc4s3)c2)cc1,-15.5%,
N/C(=N\OC(=O)CCCC(=O)O)c1ncc(C(F)(F)F)cc1Cl,-7.67%,
O=C1NC[C@H](CCCCN2CCN(CCc3ccccc3)C(=O)C2=O)N(CC2CCCCC2)C1=O,1.13%,
CC(=O)c1cccc(NC(=O)CSc2nc3c(c(=O)[nH]2)CCC3)c1,-22%,
CCOC(=O)C(=CNNc1ccsc1C(=O)OC)C(=O)OCC,,18.4 µM (active)
CCCN(CCC)CC(O)COc1ccccc1C(=O)Nc1ccccc1 (centres undefined),-16.1%,
COc1ccc(CNc2nc(NCc3ccc(OC)cc3)c3ncn(C4CCCC4)c3n2)cc1,,3.26 µM (active)
COc1ccc(NC(=O)N2CCCC(c3nc(-c4ccc(F)cc4)no3)C2)cc1 (centres undefined),-12.4%,
CN1C(C(=O)NCC2CC2)CC2Cn3c(nc4ccccc43)C21 (centres undefined),-23.8%,
Nc1c(-c2cccc(Cl)c2)cnn1-c1cccc([N+](=O)[O-])c1,-19.7%,
Cc1ccc(Cl)cc1NC(=O)CSc1nccn1C,-9.01%,
COc1ccc(-n2c(-c3ccc(OC)c(OC)c3)n[nH]c2=S)cc1,24.6%,
Cn1cc(/C=C/c2nc3ccccc3c(=O)n2-c2cccc([N+](=O)[O-])c2)c2ccccc21,-9.1%,
CCOc1cc(C=NNC(=O)CCCC(=O)NN=Cc2ccc(O)c(OCC)c2)ccc1O,12.7%,

Compound,"activity change, negative = growth inhibition",Potency
O=C(Nc1ccc(Cl)cc1)C1c2cccc[n+]2CC(=O)N1Cc1ccc2c(c1)OCO2 (centres undefined),,1.3 µM (active)
COc1ccc(Cn2nnc3c(=O)[nH]c(C4CCN(C(=O)c5ccccc5Cl)CC4)nc32)cc1,-23.2%,
c1ccc(-n2nnnc2NC2CCCCCC2)cc1,-24.8%,
Cc1cccc(NC(=O)N2CCCCCC2)c1C,1.89%,
O=[N+]([O-])c1ccc(C=Nc2ccc(Cl)cc2Cl)s1,,6.51 µM (active)
Cc1ccc2cccc(NC(=O)c3ccc(OC(C)C)cc3)c2n1,,18.4 µM (active)
OC(COc1ccccc1)CN1CCN(c2cccc(Cl)c2)CC1 (centres undefined),-8.22%,
Cc1nnc(NC(=O)CSc2nccn2-c2cccc(C)c2C)s1,,4.61 µM (active)
COc1cc(Cl)c(C)cc1NC(=O)CN1CCCCCC1,0.785%,
Cc1ccc(C2(C)NC(=O)N(CC(=O)N3CC(=O)Nc4ccccc43)C2=O)cc1 (centres undefined),-18.6%,
CCN1C(=O)[C@H]2[C@@H](c3ccccc3)N[C@]3(CCCN(Cc4ccc(C)cc4)C3=O)[C@H]2C1=O,-10.5%,
Cc1ccc(S(=O)(=O)N2CCCCC2)cc1NC(=O)CCNC(=O)c1ccccc1,-16.1%,
COc1ccc(C(=O)Nc2cccc(/C=C(/CCC(=O)O)c3nc4ccccc4s3)c2)cc1,-26.9%,
O=C(c1cnn(-c2ccc(Cl)cc2)c1)c1ccccc1O,-19.7%,
COc1cc(=O)[nH]c(=O)n1C(=O)Cc1ccccc1,,13 µM (active)
O=C(OC1CCCCC1=O)c1cccc(S(=O)(=O)NCc2ccccc2)c1 (centres undefined),-5.55%,
Brc1cc(/C=N/n2cnnc2)oc1Br,-27.2%,
CSc1ccc(Cl)c(C(=O)OCC(=O)N2CCNC2=O)c1,-1.63%,
O=C(COC(=O)c1ccccc1SCC(=O)NC1CCCCC1)NC1CCCCC1,3.2%,
CCC/C(C)=N\Nc1nc2c(c(=O)n(C)c(=O)n2C)n1C,,18.4 µM (active)
COc1ccc(CCNC(=O)COC(=O)c2ccc[nH]c2=O)cc1,3.7%,
CC1CCCC(C)N1C(=O)CSc1nnnn1C1CCCC1 (centres undefined),-3.92%,
CC1(C(=O)NS(=O)(=O)c2ccc3ccccc3c2)CCN1C(=O)C1(c2ccc(Cl)cc2)CCC1 (centres undefined),-24.2%,
CCN=c1sc(C(=O)Nc2ccccc2)c(C)n1CC,2.49%,
CN(CC(=O)Nc1ccc(F)c(F)c1F)C(=O)C1CC(=O)N(C2CCCC2)C1 (centres undefined),-10%,
Cc1ccc(Nc2cc(=O)n(C3CCCCC3)c(=O)[nH]2)cc1C,-15.9%,
Cc1nnc(SCc2cc(=O)c3cc(F)ccc3[nH]2)n1C,10%,
